Values joined by “and” are separate entries in the source; they are usually repeats but may differ in a detail not shown here. Equal entries are not always repeated. Records with an inconclusive call do not appear. Active and inactive are the calls of the source. Unless noted, calls come from the whole dose curve; as a rule, active = well fitted curve in the direction sought with a large enough effect; inconclusive = small, poorly fitted or top-dose-only effect, or another doubt; inactive = no such curve, though single readings can be large; an effect the other way counts as inactive or inconclusive.
Assays:
[1] = Cell Viability - H-4-II-E (AID 543);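 note: cells exposed to compound for 40 hours; nearly all actives have a fitted effect of over 35% in size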; note: potency is the fitted concentration of half-maximal effect
Method in brief: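 CellTiter-Glo luminescence (intracellular ATP) measured after 40 h compound exposure at 37 °C in H-4-II-E rat hepatoma cells seeded at 1500/well. Values are AC50s fitted with the standard Hill equation.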

[2] = Cell Viability - LYMP2-001 (AID 921); note: nearly all actives have a fitted effect of over 70% in size; note: potency is the fitted concentration of half-maximal effect
Method in brief: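 A lymphoblastoid cell line of human origin was treated with library compounds across a concentration series for 24 hours, and viable cell number was estimated from ATP-driven luciferase light output. Hill modeling gave AC50.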

[3] = MultiTox-Fluor Cytotoxicity Assay - LYMP1-001 - Live Cells (AID 947); note: potency is the fitted concentration of half-maximal effect
[4] = Cell Viability - LYMP1-003 - Assay at 40 hr (AID 964); note: nearly all actives have a fitted effect of over 60% in size; note: potency is the fitted concentration of half-maximal effect
Method in brief: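 Viability is taken as cellular ATP, read by CellTiter-Glo luminescence after 40 h of compound exposure at 37 C. Cells: human lymphoblastoid line LYMP1-003 at 2500/well; AC50 values derived by Hill-equation fitting of concentration-response data.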

[5] = Cell Viability - LYMP2-004 (AID 966); note: nearly all actives have a fitted effect of over 65% in size; note: potency is the fitted concentration of half-maximal effect
Method in brief: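 AC50 values come from Hill modelling of concentration-dependent loss of intracellular ATP, measured by CellTiter-Glo luminescence. Human LYMP2-004 lymphoblastoid cells (2500/well) were exposed to compound for 24 h at 37 C.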

[6] = Cell Viability - LYMP2-005 (AID 967); note: potency is the fitted concentration of half-maximal effect
Method in brief: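 Luciferase-based ATP quantitation served as the viability measure in human lymphoblastoid LYMP2-005 cells exposed to test compounds for 24 h at 37 C in complete culture medium. Potency (AC50) was obtained by fitting concentration-response curves with the Hill equation.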

[7] = Cell Viability - LYMP2-009 (AID 968); note: nearly all actives have a fitted effect of over 55% in size; note: potency is the fitted concentration of half-maximal effect
[8] = Cell Viability - LYMP2-017 (AID 972); note: nearly all actives have a fitted effect of over 55% in size; note: potency is the fitted concentration of half-maximal effect
Method in brief: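 CellTiter-Glo luminescence (cellular ATP, 30 min RT) measured cytotoxicity after 24 hr compound treatment at 37 C. Cells were a human lymphoblastoid line, LYMP2-017, plated at 2500/well and incubated 5 hr first; concentration-response fitted with Hill equation for AC50.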

[9] = Cell Viability - LYMP2-019 (AID 973); note: nearly all actives have a fitted effect of over 55% in size; note: potency is the fitted concentration of half-maximal effect
Method in brief: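 AC50 values come from Hill-equation fits of luminescent intracellular ATP (CellTiter-Glo, 30 min, room temperature) following 24 h compound exposure at 37 C. Cells: LYMP2-019 lymphoblastoid line, 2500 per well, in complete culture medium.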

[10] = Cell Viability - LYMP2-002 (AID 977); note: potency is the fitted concentration of half-maximal effect
Method in brief: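 In this qHTS viability screen, 2500 human lymphoblastoid cells per well receive compound for 24 hr at 37 C, and luciferase-based ATP luminescence gives the viability signal. Tetraoctylammonium bromide serves as positive control.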

[11] = Cell Viability - LYMP2-006 (AID 978); note: nearly all actives have a fitted effect of over 60% in size; note: potency is the fitted concentration of half-maximal effect
Method in brief: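 In this cytotoxicity screen, the human lymphoblastoid line grew in complete medium with test compounds for 24 hr at 37 C. Cellular ATP served as the viability signal.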

[12] = Cell Viability - LYMP2-020 (AID 986); note: nearly all actives have a fitted effect of over 55% in size; note: potency is the fitted concentration of half-maximal effect
Method in brief: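 Cytotoxicity in qHTS format: luminescent ATP readout from CellTiter-Glo after 24 h compound exposure at 37 C in complete medium. LYMP2-020 lymphoblastoid cells were seeded at 2500/well; concentration-response data fitted to the Hill equation for AC50.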

[13] = Cell Viability - LYMP2-022 (AID 987); note: nearly all actives have a fitted effect of over 55% in size; note: potency is the fitted concentration of half-maximal effect
Method in brief: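 Cytotoxicity read as decreased cellular ATP (CellTiter-Glo luminescence, 30 min room temperature) after 24 hours compound exposure of 2500 lymphoblastoid LYMP2-022 cells/well at 37 C. Concentration-response data fitted with standard Hill equation for AC50.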

[14] = Cell Viability - LYMP2-024 (AID 988); note: nearly all actives have a fitted effect of over 60% in size; note: potency is the fitted concentration of half-maximal effect
Method in brief: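 Cytotoxicity was taken as a decrease in ATP (CellTiter-Glo luminescence) after 24 hr compound exposure at 37 C of LYMP2-024 lymphoblastoid cells, 2500 cells/well. Concentration-response data were fitted to the Hill equation to give AC50.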

[15] = qHTS assay for small molecule antagonists of retinoid X receptor alpha signaling (AID 588546; active = well fitted inhibition curve with a large enough effect in the signal ratio, with a control signal flat, not every such curve was filed as active; the % refers to the signal ratio;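 note: cells stimulated with 9-cis-retinoic acid as agonist; % is set by controls: 0 for no effect and ±100 for the full control effect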); details: HEK293T RXRa-UAS-bla, beta-lactamase ratio, antagonist mode; measured here: W530 green channel, cytotoxicity proxy
Method in brief: (§1)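 Beta-lactamase reporter inhibition, read as CCF4 fluorescence ratio (ex 405, em 460/530 nm) after 2 h at RT. HEK293T UAS-bla cells, 2500/well, were stimulated with 9-cis-RA at 500 or 100 nM final alongside test compound for 18 h at 37 C.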

[16] = biological target: Retinoic acid receptor RXR-alpha (Homo sapiens) (UniProt P19793); experiment: as above; details: HEK293T RXRa-UAS-bla, beta-lactamase ratio, antagonist mode
Chain of Retinoic acid receptor RXR-alpha (Homo sapiens) (P19793 whole entry, looked up): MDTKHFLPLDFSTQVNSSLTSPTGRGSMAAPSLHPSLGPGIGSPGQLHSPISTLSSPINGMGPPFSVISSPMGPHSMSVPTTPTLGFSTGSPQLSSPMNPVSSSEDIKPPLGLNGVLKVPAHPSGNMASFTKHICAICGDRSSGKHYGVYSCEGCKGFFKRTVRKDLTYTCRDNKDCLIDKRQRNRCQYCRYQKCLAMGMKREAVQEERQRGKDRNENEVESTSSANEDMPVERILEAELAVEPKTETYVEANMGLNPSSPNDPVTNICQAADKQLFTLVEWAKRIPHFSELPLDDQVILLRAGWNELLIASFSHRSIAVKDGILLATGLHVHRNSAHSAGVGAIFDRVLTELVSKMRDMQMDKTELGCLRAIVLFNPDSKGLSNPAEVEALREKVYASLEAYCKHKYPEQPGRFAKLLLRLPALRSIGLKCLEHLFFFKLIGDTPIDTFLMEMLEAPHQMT
Method in brief: as §1

[17] = biological target: Thyroid hormone receptor beta (Homo sapiens) (UniProt P10828); experiment: qHTS assay for small molecule antagonists of thyroid hormone receptor beta signaling (AID 588547; active = well fitted inhibition curve with a large enough effect in the signal ratio, with a control signal flat, not every such curve was filed as active; the % refers to the signal ratio;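 note: cells stimulated with 0.4 nM T3 agonist during compound exposure; series mostly up to about 77 µM; % is set by controls: 0 for no effect and ±100 for the full control effect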); details: TR-UAS-bla HEK293, beta-lactamase ratio, antagonist mode, 18 h
Chain of Thyroid hormone receptor beta (Homo sapiens) (P10828 whole entry, looked up): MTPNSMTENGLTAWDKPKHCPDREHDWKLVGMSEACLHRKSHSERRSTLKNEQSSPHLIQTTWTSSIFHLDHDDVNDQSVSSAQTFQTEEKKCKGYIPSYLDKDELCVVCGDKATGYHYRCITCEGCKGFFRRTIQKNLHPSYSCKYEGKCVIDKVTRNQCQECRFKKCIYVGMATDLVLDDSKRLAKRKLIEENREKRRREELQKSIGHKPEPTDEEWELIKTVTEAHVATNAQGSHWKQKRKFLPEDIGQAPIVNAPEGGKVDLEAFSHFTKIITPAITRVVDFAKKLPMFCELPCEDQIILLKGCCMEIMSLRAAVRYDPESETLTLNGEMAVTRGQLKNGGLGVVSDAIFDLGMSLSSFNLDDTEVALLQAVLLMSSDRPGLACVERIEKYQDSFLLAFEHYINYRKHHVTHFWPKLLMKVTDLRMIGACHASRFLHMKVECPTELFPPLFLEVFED
Method in brief: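 TR-UAS-bla GripTite HEK293 cells in 2% charcoal/dextran FBS medium were preincubated 4 h at 37 C, given compound (0.59 nM to 92 uM) plus 0.4 nM T3 (final) for 18 h, then CCF4 for 2 h at RT; Hill fit gave IC50.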

[18] = qHTS assay for small molecule disruptors of the mitochondrial membrane potential - 5 hr assay (AID 651755; calls by dose curve; note: nearly all actives have a fitted effect of over 40% in size; note: potency is the fitted concentration of half-maximal effect)
Method in brief: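 Seed HepG2 overnight, add compound, incubate 5 hr at 37C and 5% CO2, stain 30 min with Mito-MPS, then measure monomer (490/535 nm) and aggregate (540/590 nm) fluorescence.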

[19] = qHTS assay for environmental chemicals that activate the Aryl hydrocarbon Receptor (AhR) signaling pathway (AID 651777); details: 1A2-DRE human hepatoma cells, luciferase, 24 h; activation: stronger effect = higher value; note: nearly all actives have a fitted effect of over 15% in size; note: potency is the fitted concentration of half-maximal effect; for activation: % of control where 0% means no effect
Method in brief: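 Concentration–response screening used 1,200 1A2-DRE cells per well, 24 hr compound exposure (37 C, 5% CO2), and One-Glo luminescence as the AhR-driven CYP1A2 reporter signal.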

[20] = biological target: Nuclear receptor subfamily 1 group I member 2 (Rattus norvegicus) (UniProt Q9R1A7); experiment: qHTS assay for small molecule activators of the rat pregnane X receptor (rPXR) signaling pathway (AID 651751; call rule not given here; note: 0% is about no effect); details: rPXR reporter cells, luciferase (One-Glo), 24 h
Chain of Nuclear receptor subfamily 1 group I member 2 (Rattus norvegicus) (Q9R1A7 whole entry, looked up): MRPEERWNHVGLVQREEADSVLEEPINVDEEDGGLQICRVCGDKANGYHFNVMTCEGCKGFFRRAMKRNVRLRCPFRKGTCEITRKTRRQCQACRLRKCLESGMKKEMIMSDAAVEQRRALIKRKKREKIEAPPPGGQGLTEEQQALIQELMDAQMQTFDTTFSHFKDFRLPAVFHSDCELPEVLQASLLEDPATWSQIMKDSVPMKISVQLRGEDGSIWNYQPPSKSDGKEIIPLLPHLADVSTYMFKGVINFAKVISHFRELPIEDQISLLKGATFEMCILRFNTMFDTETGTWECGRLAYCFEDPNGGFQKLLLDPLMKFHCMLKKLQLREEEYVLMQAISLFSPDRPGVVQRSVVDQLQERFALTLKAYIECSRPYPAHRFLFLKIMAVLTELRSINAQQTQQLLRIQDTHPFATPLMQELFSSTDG

O=C(O)c1ccc([N+](=O)[O-])cc1
inactive: Potency [1] | Potency [2] | Potency [3] | Potency [4] | Potency [5] | Potency [6] | Potency [7] | Potency [8] | Potency [9] | Potency [10] | Potency [11] | Potency [12] | Potency [13] | Potency [14] | max response [16] 3.05% and 5.55% | activity change % (negative = inhibition) [17] -4.73% | Potency [18] | activation [19] 0.333% and 2.14% | max response [20] -2.43% and -1.7%
-8.75% and -3.59%: max response [15]

c1ccc(Nc2cccc3ccccc23)cc1
1.85%: max response [15]
inactive: Potency [1] | Potency [2] | Potency [3] | Potency [4] | Potency [5] | Potency [6] | Potency [7] | Potency [8] | Potency [9] | Potency [10] | Potency [11] | Potency [12] | Potency [13] | Potency [14] | max response [16] -23.3% | activity change % (negative = inhibition) [17] -18.5% and -42%

Nc1ccc(N)c(Cl)c1
inactive: Potency [1] | Potency [5] | Potency [6] | Potency [8] | Potency [9] | Potency [10] | Potency [11] | Potency [12] | max response [16] 9.54% | activity change % (negative = inhibition) [17] -7.72% | max response [20] -1.32%
4.58%: max response [15]
active: Potency [4] 39.8 µM | Potency [13] 39.8 µM | Potency [18] 10.6 µM

S=C(NC1CCCCC1)NC1CCCCC1
inactive: Potency [2] | Potency [3] | Potency [4] | Potency [5] | Potency [6] | Potency [7] | Potency [8] | Potency [9] | Potency [10] | Potency [11] | Potency [12] | Potency [13] | Potency [14] | max response [16] -14.3% | activity change % (negative = inhibition) [17] 30% | Potency [18] | activation [19] 5.57% | max response [20] 8.83%
-2.99%: max response [15]

Oc1cc2c(cc1O)[C@H]1c3ccc(O)c(O)c3OC[C@@]1(O)C2
active: Potency [3] 50.1 µM | Potency [4] 39.8 µM | Potency [5] 31.6 µM | Potency [7] 39.8 µM | Potency [8] 31.6 µM | Potency [9] 39.8 µM | Potency [10] 39.8 µM | Potency [11] 39.8 µM | Potency [12] 39.8 µM | Potency [13] 31.6 µM | Potency [14] 25.1 µM
inactive: max response [16] -15.2% | activity change % (negative = inhibition) [17] -14.1% | Potency [18] | activation [19] -1.85% | max response [20] -8.86%
-1.27%: max response [15]

CN(C)c1ccc(C(=N)c2ccc(N(C)C)cc2)cc1
active: Potency [1] 12.6 µM | Potency [2] 31.6 µM | Potency [12] 39.8 µM | Potency [13] 25.1 µM | Potency [14] 39.8 µM
inactive: Potency [6] | activity change % (negative = inhibition) [17] -25.2% | activation [19] 13.1%

Cc1c(C(=O)O)c(O)cc2c1C(=O)c1c(O)c([C@H]3O[C@H](CO)[C@@H](O)[C@H](O)[C@H]3O)c(O)c(O)c1C2=O
inactive: Potency [3] | Potency [10] | Potency [12] | max response [16] 21% | Potency [18] | activation [19] -4.11% | max response [20] -9.27%
-15.8%: max response [15]

Cc1ccc(O)c(N)c1
inactive: Potency [3] | Potency [10] | max response [16] 11.9% | activity change % (negative = inhibition) [17] -10.8% | max response [20] 12.1%
-2.88%: max response [15]
active: Potency [2] 50.1 µM | Potency [6] 50.1 µM | Potency [8] 50.1 µM | Potency [9] 39.8 µM | Potency [12] 50.1 µM | Potency [13] 39.8 µM | Potency [14] 39.8 µM | Potency [18] 33.5 µM | Potency [19] 50.1 µM

CC(=O)CC(=O)Nc1ccccc1
inactive: Potency [1] | Potency [2] | Potency [3] | Potency [4] | Potency [5] | Potency [6] | Potency [7] | Potency [8] | Potency [9] | Potency [10] | Potency [11] | Potency [12] | Potency [13] | max response [16] -1.7% and -15.3% | activity change % (negative = inhibition) [17] 8.7% and 11% | Potency [18] | activation [19] 1.24% and 1.64% | max response [20] 8.9% and 1.01%
10.1% and 20.6%: max response [15]

CC/C=C/C/C=C/C/C=C/CCCCCCCC(=O)OCC
active: Potency [5] 31.6 µM | Potency [6] 31.6 µM | Potency [7] 39.8 µM | Potency [8] 31.6 µM | Potency [9] 39.8 µM | Potency [11] 50.1 µM | Potency [12] 39.8 µM | Potency [13] 25.1 µM | Potency [14] 25.1 µM
inactive: Potency [1] | Potency [3] | Potency [18] | activation [19] 0.56% | max response [20] 2.44%

Oc1cc(Cl)cc(Cl)c1Cl
inactive: Potency [1] | Potency [2] | Potency [3] | Potency [4] | Potency [5] | Potency [6] | Potency [8] | Potency [9] | Potency [10] | Potency [11] | Potency [13] | activation [19] 2.22% | max response [20] 0.309%

O=[N+]([O-])c1cc(Cl)c(Cl)c(Cl)c1Cl
11.9%: max response [15]
inactive: Potency [2] | Potency [6] | Potency [10] | max response [16] -21.8% | activity change % (negative = inhibition) [17] 1.99% | Potency [18] | activation [19] -0.451% | max response [20] 0.233%

NC(=O)Nc1nc2ccccc2[nH]1
-1.95%: max response [15]
inactive: Potency [1] | Potency [2] | Potency [3] | Potency [4] | Potency [5] | Potency [6] | Potency [7] | Potency [8] | Potency [9] | Potency [10] | Potency [11] | Potency [12] | Potency [13] | Potency [14] | max response [16] 1.58% | activity change % (negative = inhibition) [17] -13.1% | Potency [18] | activation [19] 5.33% | max response [20] -2.46%

O=C1OC(=O)c2ccccc21
inactive: Potency [1] | Potency [2] | Potency [3] | Potency [4] | Potency [5] | Potency [6] | Potency [9] | Potency [10] | Potency [11] | Potency [12] | Potency [13] | Potency [14] | max response [16] 20.4% | activity change % (negative = inhibition) [17] 1.82% | Potency [18]
4.94%: max response [15]

From PubChem BioAssay (NCATS)
